Shown is part of a subset that was picked to be rich in hits.
DUX4 txn inh – blocks DUX4-driven transcriptional activation | 293T-iDUX4 ZSCAN4-Gaussia luciferase reporter, 24 h; stronger effect = lower value | 37,000 compounds, 0.8% hits | activity change, negative = inhibition, % (test concentration not listed) | AID 1224904;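 active = mean inhibition of at least 10% in the main channel, exceeding the control channel by a set limit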;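 also: 0% = median of neutral control wells and -100% = median of positive control wells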
Starred values were filed as active, the others as inactive; ! = a repeat was not active.

SMILES	DUX4 txn inh
C[C@H](NC(=O)N(C)C[C@H]1OCc2ccccc2-c2ccccc2C(=O)N([C@H](C)CO)C[C@H]1C)c1ccccc1	0.5
O=C(Cc1ccncc1)N1C[C@@H]2N[C@H](C1)C2c1ccc(/C=C/c2ccccc2)cc1 (stereo not given in full)	-28.4*!
O=C(C[C@H]1C[C@H]2c3cc(NC(=O)Cc4ccncc4)ccc3O[C@H]2[C@@H](CO)O1)NCCc1ccccc1	-8.0
C[C@H](O)C#Cc1ccc([C@@H]2[C@H](CO)N3CCCCN(S(=O)(=O)c4ccccc4)C[C@@H]23)cc1	0.5
O=S(=O)(c1ccccc1)N1CCCCN2[C@H](CO)[C@H](c3ccc(C#Cc4cccnc4)cc3)[C@@H]2C1	-56.4*
COCC(=O)N1CCC2(CC1)CN(Cc1ccccn1)[C@H](CO)c1[nH]c3cc(OC)ccc3c12	18.0
CN(C)C(=O)c1ccc(-c2ccc(C3[C@@H]4CN(S(=O)(=O)Cc5ccccc5)C[C@H]3N4)cc2)cc1 (stereo not given in full)	4.7
Cc1ccc(-c2ccccc2[C@H]2[C@@H](C#N)N(C(=O)NC3CCCC3)[C@H]2CO)cc1	-7.8
O=C(c1ccc(F)cc1)N1CC[C@@H]2[C@H]1c1cc(-c3ccccc3F)ccc1N[C@@H]2CO	18.8
CC(=O)N(C)C[C@H]1OCc2ccccc2-c2ccccc2C(=O)N([C@@H](C)CO)C[C@@H]1C	17.5
CN1CCCCN2[C@H](CO)[C@H](c3ccc(C#Cc4ccccc4F)cc3)[C@@H]2C1	6.2
O=C(C[C@@H]1C[C@@H]2c3cc(NC(=O)Cc4ccncc4)ccc3O[C@@H]2[C@@H](CO)O1)NCc1cccc(F)c1	-5.4
CO[C@H]1CN(C)C(=O)c2cc(NS(=O)(=O)c3ccc(Cl)cc3)ccc2OC[C@@H](C)N(C(=O)NC(C)C)C[C@@H]1C	0.9
N#Cc1cccc(-c2ccc(C3[C@@H]4CN(S(=O)(=O)c5ccccc5F)C[C@H]3N4)cc2)c1 (stereo not given in full)	-53.6*!
C[C@H](CO)N1C[C@H](C)[C@@H](CN(C)CC2CCCCC2)OCc2cn(nn2)CCCC1=O	8.7
COCC(=O)N1CCC2(CC1)CN(C(=O)Cc1ccccc1)[C@H](CO)c1c2c2ccc(OC)cc2n1C	20.6
C[C@@H]1CN([C@H](C)CO)C(=O)c2ccccc2-c2ccccc2CO[C@@H]1CN(C)Cc1ccc2c(c1)OCO2	-9.8
O=C(C[C@H]1C=C[C@@H](NC(=O)Cc2cccnc2)[C@H](CO)O1)Nc1ccc(-c2ccccc2)cc1	-1.4
O=C(Nc1ccc(F)cc1)N1CCCCN2[C@H](C1)[C@H](c1ccc(C#CC3CC3)cc1)[C@@H]2CO	24.3
COc1ccc2c3c(n(C)c2c1)[C@H](CO)N(C(=O)c1cccnc1)CC31CCN(S(=O)(=O)c2ccccc2)CC1	4.6
CC(=O)N1CC(=O)N2[C@H](CO)[C@@H](c3ccc(C#Cc4cccnc4)cc3)[C@H]2C1	0.2
COc1ccc(NC(=O)Nc2ccc3c(c2)[C@@H]2C[C@@H](CC(=O)N[C@@H](C)c4ccccc4)O[C@H](CO)[C@@H]2O3)cc1	4.1
O=C(C[C@@H]1CC[C@@H](NC(=O)C2CCOCC2)[C@@H](CO)O1)NCc1ccccc1Cl	-0.3
C/C=C/c1ccc([C@H]2[C@H](CO)N3C(=O)CN(Cc4ccc(C(=O)OC)cc4)C[C@@H]23)cc1	17.8
C/C=C/c1ccc2c(c1)O[C@@H](CN(C)C(=O)NCCC)[C@@H](C)CN([C@@H](C)CO)S2(=O)=O	-1.1
SMILES	DUX4 txn inh
COc1ccc2c3c(n(C)c2c1)[C@@H](CO)N(C(=O)NC(C)C)CC31CCN(C(C)=O)CC1	13.6
CN1C(=O)c2cc(NC(=O)C3CC3)ccc2OC[C@@H]2O[C@H](CC(=O)NCCN3CCCC3)CC[C@@H]21	-1.8
COCC(=O)N1CC(=O)N2[C@H](C1)[C@H](c1ccc(C#Cc3cccnc3)cc1)[C@@H]2CO	10.1
O=S(=O)(Cc1ccccc1)N1CCCCN2[C@H](CO)[C@@H](c3ccc(-c4ccc(F)cc4)cc3)[C@@H]2C1	-31.6*
O=C(c1ccncc1)N1CC2(C1)[C@@H](c1ccccc1)[C@@H](CO)N2CC1CCCC1	-28.1*
COc1cccc(S(=O)(=O)N2CCCCN3[C@@H](CO)[C@@H](c4ccc(C#CCC(C)C)cc4)[C@@H]3C2)c1	-29.8*
COc1ccc(NC(=O)Nc2ccc3c(c2)C(=O)N([C@@H](C)CO)C[C@@H](C)[C@H](CN(C)S(=O)(=O)c2c(C)noc2C)OCCCC[C@H](C)O3)cc1	-3.8
C[C@H](CO)N1C[C@H](C)[C@H](CN(C)Cc2ccc(C(=O)Nc3ccccc3N)cc2)OCc2cnnn2CCCC1=O	-16.0*
C[C@@H]1CN([C@H](C)CO)C(=O)c2c(c3ccccc3n2C)-c2ccccc2CO[C@@H]1CN(C)Cc1ccncc1	-1.5
O=C(C[C@@H]1CC[C@H]2[C@@H](COC[C@@H](O)CN2Cc2ccncc2)O1)NCc1ccncc1	2.5
COCC(=O)N1CC(=O)N2[C@@H](CO)[C@@H](c3ccc(C#Cc4cccnc4)cc3)[C@@H]2C1	-2.4
O=C(C[C@@H]1C[C@H]2c3cc(NC(=O)Cc4ccncc4)ccc3O[C@H]2[C@@H](CO)O1)NCc1ccc(-c2ccccc2)cc1	-31.4*
N#Cc1cccc(-c2ccc3c(c2)[C@H]2[C@H](CCN2C(=O)c2ccncc2)[C@@H](CO)N3)c1	7.1
O=C(Cc1ccccc1)N1CC(=O)N2[C@H](CO)[C@@H](c3ccc(C#CCc4ccccc4)cc3)[C@@H]2C1	-33.3*
CCC(=O)N1[C@@H]2Cn3c(ccc(-c4ccccc4)c3=O)[C@H]1[C@@H](C(=O)N1CCN(C)CC1)[C@@H]2CO	-2.2
CC(=O)N1CCCCN2[C@H](C1)[C@H](c1ccc(C#Cc3ccccc3F)cc1)[C@@H]2CO	-7.0
C[C@H]1CN([C@@H](C)CO)C(=O)CCCn2nncc2CO[C@H]1CN(C)Cc1ccc(C(=O)O)cc1	0.7
COc1ccc(-c2ccc3c(c2)[C@H]2[C@H](CCN2Cc2ccncc2)[C@@H](CO)N3)cc1	7.3
C[C@H](CO)N1C[C@H](C)[C@@H](CN(C)C(=O)c2ccc(F)cc2)Oc2ncc(C#CC3CC3)cc2C1=O	-1.3
O=C(NC1CCC1)[C@@H]1[C@@H](CO)[C@@H]2Cn3c(ccc(C4=CCCC4)c3=O)[C@H]1N2CC1CC1	0.3
O=C(NC1CCCC1)N1CCCCN2[C@H](C1)[C@H](c1ccc(-c3ccccc3)cc1)[C@@H]2CO	1.0
C/C=C/c1cnc2c(c1)C(=O)N([C@@H](C)CO)C[C@H](C)[C@H](CN(C)S(=O)(=O)c1cn(C)cn1)O2	-1.5
O=C(C[C@@H]1CC[C@H]2[C@@H](COC[C@@H](O)CN2C(=O)c2ccccc2)O1)Nc1ccc(-c2ccccc2)cc1	-6.6
O=C(C[C@@H]1C[C@@H]2c3cc(NC(=O)Nc4ccc(C(F)(F)F)cc4)ccc3O[C@@H]2[C@H](CO)O1)NCc1ccc(Cl)cc1	3.0
O=C(c1cccnc1)N1CC[C@H]2[C@H](CO)Nc3ccc(C#Cc4cccnc4)cc3[C@H]21	9.0
COCC(=O)Nc1ccc2c(c1)C(=O)N(C)[C@H]1CC[C@@H](CC(=O)NCC(F)(F)F)O[C@H]1CO2	3.4
